Compound activity from PubChem BioAssay.
Sampled rows, rich in hits. Any-hit rate of the full collection: about 17%.
S2 tox: viability counter-screen for ATXN expression inhibitors; Potency, µM (series often up to 56.7 µM), most hits filed as cytotoxic; 400,000 tested, 0.49% active; AID 651635; S2 cells (HEK-293 line with an ATXN2-luciferase reporter) viability, CellTiter-Fluor protease fluorescence, 24 h; also: nearly all actives have a fitted effect of over 40% in size
DT40 TDP1 no CPT: qHTS for Inhibitors of human tyrosyl-DNA phosphodiesterase 1 (TDP1): qHTS in cells in absence of CPT | DT40 Tdp1-/- hTDP1 cells, no CPT, ATP luminescence, 48 h | Potency, µM (highest dose often 46.2 µM), actives largely listed as inhibitors | 420,000 tested, 15% active | AID 686978, 2013; also: nearly all actives have a fitted effect of over 55% in size
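Growth of hTDP1-complemented DT40 Tdp1-knockout cells is measured by ATP luminescence after at least 48 hr compound exposure at 37 °C, with DMSO substituting for the 20 nM CPT used in the parallel screen.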
ATXN2 expr inh: inhibitors of ATXN2 expression | HEK-293 ATXN2-luciferase reporter, luminescence, 24 h | Potency, µM (series often up to 57 µM), most hits filed as inhibitors | 360,000 tested, 0.72% active | AID 1745845; also: nearly all actives have a fitted effect of over 55% in size
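qHTS (up to 57 uM final) was run with 24 h compound exposure of reporter cells at 37 °C. Each well was multiplexed: SteadyGlo luminescence measured ATXN2-luciferase expression after a fluorogenic Gly-Phe-AFC viability readout (25 uM final).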
TGFb inhibitor: inhibitors of TGF-b signaling | HepG2 CAGA-GFP TGF-b/SMAD3 reporter, GFP fluorescence, 18 h; TGF-beta stimulated, 500 pg/mL final | Potency, µM (top dose mostly 46.1 µM), most hits filed as inhibitors | 410,000 tested, 1.2% active | AID 588855; also: nearly all actives have a fitted effect of over 65% in size
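Per well, imaged GFP fluorescence of HEPG2 CAGA-GFP cells gives the signal; cells get compound, then TGF-beta (500 pg/mL final), 18 h at 37 degrees C; %Activity versus -TGF-beta and +DMSO controls.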
HepG2 viability: HepG2 cytotoxicity, counter-screen for TGF-b inhibitors | HepG2 CAGA-GFP viability, ATP luminescence, 18 h | Potency, µM (doses to about 46.1 µM), hits mostly cytotoxic | 410,000 tested, 0.76% active
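CellTiter-Glo luminescence gave cytotoxicity after 18 hours at 37 degrees C. The cells were HepG2 CAGA-GFP in 1% FBS DMEM, stimulated with 500 pg/mL TGF-beta after compound addition. %Activity was normalised to no-cell wells (complete cell-killing) and DMSO (no toxicity), and curves were fitted and classified.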
DT40 TDP1 CPT: DT40-hTDP1 cell growth loss with CPT. Potency, µM (top dose mostly 46.2 µM), hits mostly inhibitors. chicken DT40 Tdp1-/-;hTDP1 cells + 20 nM CPT, ATP luminescence, 48 h. 420,000 tested, 12% active. AID 686979; also: nearly all actives have a fitted effect of over 55% in size
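Chicken DT40 Tdp1-/- cells complemented with human TDP1, 400 cells/well, exposed to compounds plus 20 nM camptothecin for at least 48 h at 37 C; viability read as ATP content by CellTiter-Glo luminescence.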
Numbers stand for hits; - = inactive; ? = inconclusive; . = no result shown; ! = not active in a repeat. Calls follow the shape of the dose curve; as a rule, active = well fitted curve in the direction sought with a large enough effect; inconclusive = small, poorly fitted or top-dose-only effect, or another doubt; inactive = no such curve, though single readings can be large; an effect the other way counts as inactive or inconclusive.

SMILES	S2 tox	DT40 TDP1 no CPT	ATXN2 expr inh	TGFb inhibitor	HepG2 viability	DT40 TDP1 CPT
Cc1ccc(O)c(NC(=O)c2ccco2)c1	-	-	-	-	-	?
CNC(=O)c1c(NC(=O)C2=COCCO2)sc2c1CCN(C(=O)OC)C2	-	-	-	-	-	-
Cc1nn(C)c(C)c1CN(C)C(=O)c1cnn2c1NC(c1ccccc1)CC2C(F)(F)F (centres undefined)	-	?	-	-	-	?
Cc1ccc(C2(C)NC(=O)N(CC(=O)c3ccc(Cl)s3)C2=O)cc1 (centres undefined)	-	?	-	-	-	?
COc1ccc2c(c1)OC(C)(C)C(c1ccccc1)C2c1ccc(OCCN2CCCC2)cc1 (centres undefined)	.	27µM	.	.	.	21µM
Cc1cccc(NC(=S)NC2CCCC2)c1	-	15µM	-	-	-	?
CCn1nc(C)c(/C=N/NC(=S)Nc2ccc(Cl)cc2Cl)c1C	-	6.5µM	-	?	-	8.2µM
COc1cccc(OCCCCN2CCCCC2)c1	-	-	-	-	-	-
Cc1cc(C)n2nc(SCCOc3ccccc3)nc2n1	-	-	-	-	-	-
COc1ccccc1C(=O)N/C(=C\c1ccc(Br)cc1)C(=O)NCCO	-	-	-	-	-	-
N#Cc1ccc(C23CC4(C2)[C@H](CN(Cc2cccnc2)[C@@H]4c2ccccc2)C3c2ccccc2)cc1 (some centres undefined)	-	7.3µM	-	-	-	9.2µM
Cc1ccnc(NC(=O)c2cccc(NC(=O)c3ccccc3C)c2)c1	-	?	.	-	-	-
COc1ccc(/C=C/CN2CCC(C(=O)NC(c3ccc(F)cc3)c3ccc4ccccc4n3)CC2)cc1 (centres undefined)	35µM	21µM	?	?	-	18µM
O=C(COC(=O)c1c2c(nc3ccccc13)CCCC2)c1cccs1	-	?	-	-	-	29µM
Cn1c2nc3ccccc3c-2nc2ccccc21	?	8.2µM	.	-	-	18µM
Cn1ncc2c(Nc3cccc(Cl)c3)nc(Nc3cccc(Cl)c3)nc21	-	11.6µM	?	?	22.4µM	16.4µM
COc1ccc(-c2nc3ccc(C)cn3c2NCc2ccccc2)cc1SC1CCCCC1	16µM	23µM	-	20µM	-	13µM
CCOC(=O)CNC(=O)C(NC(=O)C1CCC(C)CC1)C(C)CC (centres undefined)	-	-	-	-	-	-
O=C(c1ccsc1)N1CCCC(N2CCOCC2)C1 (centres undefined)	-	-	.	-	-	-
CCCCc1nn2c(=O)cc(COC(=O)c3ccc(NC(=O)c4cccs4)cc3)nc2s1	.	-	.	-	-	-
O=[N+]([O-])c1cccc(S(=O)(=O)N2CCCCC2c2cccnc2)c1 (centres undefined)	-	?	-	-	-	20.6µM
Cc1ccc(N(CC(=O)N2CCN(c3cccc(C)c3C)CC2)S(=O)(=O)c2c(C)nn(C)c2C)cc1	?	9.2µM	-	?	-	8.2µM
Clc1ccc(N2CCN(c3ccnc(Cl)n3)CC2)cc1	-	?	-	-	-	-
CCCCNC(=O)CN1C(=O)CSc2ccc(S(=O)(=O)N3CCOCC3)cc21	-	-	.	-	-	-
COc1cccc(C2=NS(=O)(=O)N(C)C(C(=O)Nc3cccc(O)c3)=C2)c1	-	16.4µM	-	-	-	14.6µM
SMILES	S2 tox	DT40 TDP1 no CPT	ATXN2 expr inh	TGFb inhibitor	HepG2 viability	DT40 TDP1 CPT
Cc1cc(=O)oc2cc(OCC(=O)N3CCN(C(=O)C4COc5ccccc5O4)CC3)c(Cl)cc12 (centres undefined)	-	?	-	-	-	?
COc1ccc(C(=O)N2CCC3(CCCN(C(=O)Nc4cccc(F)c4)C3)CC2)cc1	.	-	.	.	.	-
CCOC(=O)N1CCc2c(sc3c2C(=O)NC(c2ccccc2)N3)C1 (centres undefined)	-	3.3µM	-	?	-	6.5µM
FC(F)Sc1ccc(-n2c(-c3ccc(Cl)cc3)c[n+]3c2CCC3)cc1	-	14.6µM	.	-	-	11.6µM
Cc1ccc(S(=O)(=O)N2CCSC2c2ccco2)cc1 (centres undefined)	-	18µM	-	?	-	-
C=C1[C@@H](OC(C)=O)CC[C@]2(C)[C@@H]1C[C@@H]1C[C@H](OC(C)=O)C(C)=C([C@@H](OC(C)=O)[C@@H]2OC(C)=O)C1(C)C	?	?	-	?	-	?
COc1ccc(CN2[C@@H](CC(=O)O)c3ccccc3S2(=O)=O)cc1	-	2.8µM!	-	-	-	?
CC1Cc2ccccc2N1C(=O)COC(=O)c1cccc(Br)c1 (centres undefined)	-	-	-	-	-	-
CC(C)c1nn(-c2c(Cl)cccc2Cl)c2nc(Cc3ccc(OCCO)cc3)[nH]c(=O)c12	.	.	0.034µM	.	.	.
COc1ccc(NC(=O)c2ccc(-n3nc(C)cc3C)cc2)cc1OC	-	?	-	-	-	?
CC(=O)Nc1ccc(S(=O)(=O)N2CCN(CC3CC4C=CC3C4)CC2)cc1 (centres undefined)	-	?	.	?	-	?
Cc1nc(NCCN2CCOCC2)c2oc3ccccc3c2n1	-	-	-	-	-	-
CCOc1cc(/C=N/O)ccc1OCC(=O)Nc1cccc(C)c1	-	?	-	-	-	?
COc1ccc(NC(=O)C2Cc3c(-c4cccc(C(N)=O)c4)ccnc3O2)cn1 (centres undefined)	-	11.6µM	-	-	-	10.3µM
NC(c1csc(Nc2cnccn2)n1)C1CCCCC1 (centres undefined)	-	-	-	-	-	23.1µM
CC(=O)N1CC(c2ccccc2)C(c2ccc(Cl)cc2)=N1 (centres undefined)	-	?	-	-	-	?
O=C(c1ccco1)n1nc(-c2cccnc2)nc1NCc1ccco1	-	23µM	-	-	-	?
Cc1cc(C)cc(OCC(=O)NNC(=O)CN2C(=O)c3ccccc3C2=O)c1	-	-	-	-	-	-
CO[C@@H]1CN(C)C(=O)c2cc(NC(=O)NC3CCCCC3)ccc2OC[C@@H](C)N(CCc2ccccc2)C[C@H]1C	.	16µM	.	.	.	23µM
O=C(CN1CCCCCC1)Nc1ccccc1Cl	-	-	.	-	-	-
